An excerpt weighted towards active compounds, which were near 3.3% of everything screened.
Sm TGR block = qHTS Assay for the Inhibitors of Schistosoma Mansoni Peroxiredoxins. purified TGR, DTNB reduction, TNB absorbance 405 nm. Potency, µM (top dose mostly 114 µM), inactives show top-dose activity change, negative = inhibition, actives largely listed as inhibitors. 360,000 tested, 3% active. AID 485364, 2010; also: potency is read from the fitted curve at half-maximal effect; % is scaled to controls: 0 for no effect and ±100 for the full control effect; nearly all actives have a fitted effect of over 60% in size
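Kinetic colorimetric format: TGR-catalysed, NADPH-driven DTNB reduction monitored via TNB absorbance. Enzyme dispensed at 20 nM; compound exposure 15 min at room temperature before reaction start.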
NS1 inh = qHTS Assay for Inhibitors of Influenza NS1 Protein Function; Potency, µM (series often up to 46.1 µM), for inactives: top-dose activity, positive = more growth; 270,000 tested, 0.4% active; AID 2326, 2010; calls by dose curve; also: potency is read from the fitted curve at half-maximal effect; actives are rising curves; nearly all actives have a fitted effect of over 50% in size
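In this qHTS, NS1 from influenza A is expressed in budding yeast, where it slows growth. Cells are switched from glucose to 2% galactose medium (pH 6.0, -URA), treated with compound, and growth recovery is read at OD600.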
RE007 growth inh = qHTS Assay for Inhibitors of the HIV-1 protein Vpr; S. pombe RE007 Vpr strain, BacTiter-Glo ATP luminescence, 24 h; Potency, µM (highest dose often 92.2 µM), inactives show at the top dose activity change, negative = less growth, usual class: inhibitors; 360,000 tested, 0.21% active; active = well fitted falling curve with a large enough effect; inconclusive = small, poorly fitted or top-dose-only effect; inactive = no such curve, though single readings can be large or run the other way; also: potency is read from the fitted curve at half-maximal effect; % is scaled to controls: 0 for no effect and ±100 for the full control effect; nearly all actives have a fitted effect of over 50% in size
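Fission yeast strain RE007, carrying one chromosomally integrated HIV-1 vpr copy, was seeded at OD 0.01 in PMG+AL medium with 23 nL pinned compound. After 24 h at 30 °C and 99% humidity, viability was read by BacTiter-Glo luminescence.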
LmPK inhibitor = qHTS Assay for Inhibitors of Leishmania Mexicana Pyruvate Kinase (LmPK) | Potency, µM (doses to about 57.5 µM), inactives show at the highest dose activity change, negative = inhibition, hits mostly inhibitors | AID 1721, 2009 | purified LmPK, Kinase-Glo ATP luminescence, 1 h | 290,000 tested, 0.37% active; also: potency is read from the fitted curve at half-maximal effect; % is scaled to controls: 0 for no effect and ±100 for the full control effect
Target sequence (Q27686 whole entry, looked up): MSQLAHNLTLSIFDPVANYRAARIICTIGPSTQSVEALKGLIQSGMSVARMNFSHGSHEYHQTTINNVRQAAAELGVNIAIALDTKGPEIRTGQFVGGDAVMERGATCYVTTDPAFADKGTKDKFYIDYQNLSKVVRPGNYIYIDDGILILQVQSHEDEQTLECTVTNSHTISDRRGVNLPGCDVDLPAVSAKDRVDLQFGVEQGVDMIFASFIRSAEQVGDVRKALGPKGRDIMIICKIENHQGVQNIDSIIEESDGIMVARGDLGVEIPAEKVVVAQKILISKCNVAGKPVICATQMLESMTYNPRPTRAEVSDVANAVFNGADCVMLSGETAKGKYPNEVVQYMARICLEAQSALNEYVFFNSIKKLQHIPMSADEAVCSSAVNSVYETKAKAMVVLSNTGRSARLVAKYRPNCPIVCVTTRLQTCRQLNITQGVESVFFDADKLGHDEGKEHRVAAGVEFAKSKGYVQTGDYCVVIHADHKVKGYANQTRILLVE
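In 50 mM imidazole pH 7.2 with 7 mM MgCl2, LmPK (0.1 nM) turned over PEP (0.5 mM) and ADP (0.1 mM) for 1 h at room temperature. Luciferase read-out of ATP.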
SARS PLpro yeast-1 = qHTS of Yeast-based Assay for SARS-CoV PLP; S. cerevisiae expressing SARS-CoV PLpro, growth rescue; Potency, µM (series often up to 32.9 µM), inactives show top-dose activity, positive = growth rescue, actives largely listed as activators; 330,000 tested, 0.19% active; AID 485353, 2010; calls by dose curve; also: potency is read from the fitted curve at half-maximal effect; 0% is about no effect; nearly all actives have a fitted effect of over 55% in size
Tb PYK inh = qHTS of Trypanosoma Brucei Inhibitors | 410,000 tested, 0.12% active | pyruvate kinase (Trypanosoma brucei), Q57TT1 | TbPYK enzyme, Kinase-Glo Plus ATP luminescence, 45 min | Potency, µM (series often up to 76.8 µM), without a hit: top-dose activity, negative = inhibition, usual class: inhibitors | AID 624173, 2012; also: potency is read from the fitted curve at half-maximal effect; % is scaled to controls: 0 for no effect and ±100 for the full control effect; nearly all actives have a fitted effect of over 50% in size
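Assay buffer: 50 mM TEA pH 7.2, 100 mM KCl, 10 mM MgCl2, 0.05% BSA, 0.01% Tween-20. Pyruvate kinase from T. brucei plus substrate met compound, then ADP (130 uM final). Luminescence was read post 45 min RT.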
SARS PLpro yeast-2 = qHTS of Yeast-based Assay for SARS-CoV PLP: Hit Validation; shares compounds with SARS PLpro yeast-1; yeast expressing SARS-CoV PLpro, growth phenotype rescue; calls only; 1,000 tested, 19% active; AID 652038, 2013; call rule not given here
Starred values were filed as active, the others as inactive; i = inactive; ? = inconclusive; nt = no result given. Unless noted, calls follow the shape of the dose curve; as a rule, active = well fitted curve in the direction sought with a large enough effect; inconclusive = small, poorly fitted or top-dose-only effect, or another doubt; inactive = no such curve, though single readings can be large; an effect the other way counts as inactive or inconclusive.

SMILES | Sm TGR block | NS1 inh | RE007 growth inh | LmPK inhibitor | SARS PLpro yeast-1 | Tb PYK inh | SARS PLpro yeast-2
CCN(CC)S(=O)(=O)c1ccc(NC(=S)NC(=O)CC(C)C)cc1 | -22% | ? | -3% | -2% | nt | -4% | i
Nc1nc(SCc2ccccc2Cl)nc2nc3c(cc12)CCCC3 | 9% | 4% | 4% | -4% | ? | 1% | i
CC(=Nc1ccccc1)C1=C(O)COC1=O | 0% | 6% | -7% | 9% | ? | 4% | i
C=C1CC2C=C(NC(C)=O)CC(C1)C2 (configuration not stated) | 10% | 2% | 18% | 3% | ? | 0% | i
COc1ccc(/C(N)=N/OC(=O)c2cccc([N+](=O)[O-])c2C)cc1OC | -1% | -1% | 3% | 1% | ? | -3% | i
COc1cccc(CN2CCN(Cc3ccon3)CC2CCO)c1 (configuration not stated) | -25% | 0% | -11% | 5% | -1% | -6% | nt
O=C(N/N=C/c1cc2ccccc2nc1Cl)/C(=C/c1cccs1)NC(=O)c1ccccc1 | ? | 27% | 7% | 0% | ? | 2% | i
C=CCNC(=O)C1CC2Cn3c(nc4cc(Cl)c(Cl)cc43)C2N1C (configuration not stated) | -8% | nt | 6% | nt | ? | -2% | i
O=S(=O)(c1ccc2c(c1)CCCN2)N1CCCC1 | -11% | nt | 7% | nt | 6% | 3% | nt
O=C1c2ccccc2NC(c2ccccc2O)N1O (configuration not stated) | -14% | -3% | -1% | -2% | 5% | -3% | nt
N#Cc1c(N2CCN(C(=O)c3ccccc3Cl)CC2)nc(-c2ccccc2)c2c1CCCC2 | 11% | 27% | 25% | 1% | 3.5µM* | -5% | i
Cc1ccc(-c2csc(=S)n2CC(=O)OCC(=O)NC(C)C(C)C)cc1 (configuration not stated) | 0% | 12% | -13% | 3% | -1% | 4% | nt
O=C(CSc1nc(-c2ccco2)cc(C(F)(F)F)n1)Nc1ccccc1C(F)(F)F | -4% | -1% | 0% | -1% | ? | -9% | i
CCCCNC(=O)N1CCc2ccccc2C1 | 5% | -10% | -6% | 0% | 3.2µM* | 7% | i
COc1ccc(NC(=O)CSc2ccc(-c3ccccn3)nn2)cc1OC | -11% | 2% | -19% | -1% | 10µM* | 3% | i
COc1ccc2c(c1)CC1(CN2C)C(=O)NC(=O)N(c2ccc(F)cc2)C1=O (configuration not stated) | ? | 23% | 25% | 0% | 8% | -14% | nt
O=C(Nc1nc2ccccc2n1CCN1CCOCC1)c1cn(-c2ccccc2)nc1-c1ccccc1 | 1% | -78% | -26% | 3% | ? | -1% | ?
CCc1ccccc1NC(=S)N(CCCN1CCOCC1)Cc1cccs1 | 18% | 1% | 5% | 4% | ? | 4% | i
CCC(=O)Nc1c(C)nn(-c2ccc(C)c(C)c2)c1C | 1% | -10% | -5% | 3% | 28% | -3% | nt
c1ccc(-c2nnc(-c3ccccc3)o2)cc1 | 1% | -22% | ? | ? | 0% | 3% | nt
COc1ccc(CCNC[C@H](O)COc2cccc(C)c2)cc1OC | nt | nt | nt | nt | nt | 0% | nt
O=C(O)c1oc(C(=O)O)c(C(=O)O)c1C(=O)O | nt | -1% | nt | nt | nt | nt | nt
Cc1ccc(-c2nnc(Nc3ccc(Cl)cc3)c3ccccc23)cc1S(=O)(=O)N1CCOCC1 | 5% | nt | nt | nt | nt | -1% | nt
CN(Cc1ccco1)c1ncnc2ccc(-c3cccc(Cl)c3)cc12 | -18% | nt | nt | nt | -12% | nt | nt
